# Source: PubChem BioAssay (NCI)
# About 79,000 compounds went through this panel and 15% of them were active in at least one assay; those are over-represented in the sample as a whole. Values without a mark were called inactive. The source made the active and inactive calls. Rule as the data show it: active = growth inhibition above about 70%; inactive = the rest.
# Assays:
# [1] = NCI Yeast Anticancer Drug Screen. Data for the rad50 strain (AID 155);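 also: 0% = growth of vehicle-only cultures of the same strain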; settings: S. cerevisiae rad50 strain growth inhibition, active compounds read high
# Method in brief: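 Inhibition values express reduced yeast growth in compound-treated cultures relative to vehicle-treated controls.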
# [2] = NCI Yeast Anticancer Drug Screen. Data for the mec2-1 strain (AID 157); settings: S. cerevisiae mec2-1 strain, active compounds read high
# Method in brief: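 Readout is yeast growth inhibition, normalised to vehicle-treated controls, in the mec2-1 strain exposed to compound.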
# [3] = NCI Yeast Anticancer Drug Screen. Data for the sgs1 mgt1 strain (AID 161);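 also: 0% = growth of cultures given vehicle only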; settings: S. cerevisiae sgs1 mgt1 strain, active compounds read high
# Method in brief: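 Compounds are added to genetically altered yeast, and growth is compared with cultures given vehicle alone to give percent inhibition.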
# [4] = NCI Yeast Anticancer Drug Screen. Data for the cln2 rad14 strain (AID 165);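 also: 0% = growth equal to vehicle treated cultures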; settings: S. cerevisiae cln2 rad14 strain, active compounds read high
# Method in brief: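 Relative to vehicle controls, growth inhibition of compound-treated cln2 rad14 yeast was recorded.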
# [5] = NCI Yeast Anticancer Drug Screen. Data for the bub3 strain (AID 167); settings: S. cerevisiae bub3 mutant strain, active compounds read high
# Method in brief: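 Steps: expose the mutant yeast strain to compound; grow alongside vehicle-treated cultures; measure growth; express inhibition against the vehicle cultures.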
# [6] = NCI Yeast Anticancer Drug Screen. Data for the mlh1 rad18 strain (AID 175); settings: S. cerevisiae mlh1 rad18 strain growth inhibition, active compounds read high
# Method in brief: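 Test agents were incubated with a yeast strain of defined genotype (DNA damage repair defect). Inhibition of growth was derived by comparison with vehicle-exposed cultures.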
# [7] = at 5.0 µM (retest, dose inferred, filed as 0.5)
# [8] = at 50.0 µM (retest, dose inferred, filed as 5.0)
SMILES,"growth inhibition [1, 7]","growth inhibition [1, 8]",growth inhibition ([1]; at 50.0 µM),"growth inhibition [2, 7]","growth inhibition [2, 8]",growth inhibition ([2]; at 50.0 µM),"growth inhibition [3, 7]","growth inhibition [3, 8]",growth inhibition ([3]; at 50.0 µM),"growth inhibition [4, 7]","growth inhibition [4, 8]",growth inhibition ([4]; at 50.0 µM),"growth inhibition [5, 7]","growth inhibition [5, 8]",growth inhibition ([5]; at 50.0 µM),"growth inhibition [6, 7]","growth inhibition [6, 8]",growth inhibition ([6]; at 50.0 µM)
CC1CCC(C)(C)c2cc([N+](=O)[O-])cc([N+](=O)[O-])c21 (stereo not given),-1%,99% (active),-6.5%,0%,99% (active),-0.75%,-4%,99% (active),26.2%,1%,99% (active),-8.1%,18%,99% (active),80.2% (active),-1%,99% (active),17.9%
COc1ccc2c(c1)CCn1c(C)c(COC(=O)NC(C)C)c(COC(=O)NC(C)C)c1-2,17%,98% (active),88.7% (active),0%,98% (active),92.3% (active),33%,98% (active),89.2% (active),10%,97% (active),90.3% (active),15%,98% (active),88.7% (active),17%,98% (active),87.7% (active)
CC(C)CCCC(C)C1CCC2C3C=CC4=CCCCC4(C)C3CCC12C (stereo not given),-18%,95% (active),97.6% (active),3%,98% (active),94.8% (active),-8%,96% (active),8.35%,-5%,94% (active),93% (active),-4%,93% (active),91.2% (active),31%,98% (active),98.1% (active)
Nc1nc(-c2ccccc2)nc(Cl)c1I,0%,17%,74.7% (active),-3%,24%,28.9%,3%,43%,78% (active),3%,21%,15.6%,-10%,16%,-5.25%,-4%,21%,81.4% (active)
Cc1ccc(Oc2ccc(C(=O)C(CN(C)C)CN(C)C)cc2)cc1,93% (active),98% (active),92.1% (active),93% (active),96% (active),98% (active),95% (active),98% (active),51.4%,75% (active),95% (active),95.6% (active),91% (active),96% (active),96.2% (active),96% (active),96% (active),97.1% (active)
CC1=NC(=Cc2cccc(Cl)c2)C(=O)N1n1c(-c2ccccc2)nc2ccccc2c1=O,18%,73% (active),68.5%,21%,77% (active),69.9%,11%,71% (active),79.4% (active),16%,84% (active),78% (active),-9%,86% (active),74.7% (active),11%,81% (active),81.7% (active)
C/C(=N\NC(=S)N1CCCC1)c1nc2ncccc2[nH]1,-20%,97% (active),85.9% (active),-3%,94% (active),84.8% (active),-2%,95% (active),83.2% (active),-38%,97% (active),81.7% (active),-40%,98% (active),87% (active),12%,97% (active),82% (active)
CC(=O)OC1CCC2(C)C(=CCC3C2CCC2(C)C(C(C)N)CCC32)C1 (stereo not given),8%,98% (active),98.3% (active),18%,98% (active),98.7% (active),18%,98% (active),93% (active),-62%,96% (active),70.8% (active),1%,78% (active),95.8% (active),8%,98% (active),98.1% (active)
O=[N+]([O-])c1ccccc1CC(c1c[nH]c2ccccc12)c1c[nH]c2ccccc12,0%,73% (active),86% (active),-1%,74% (active),80.7% (active),-2%,70% (active),82.9% (active),1%,80% (active),78.9% (active),-1%,80% (active),55.8%,1%,81% (active),87.3% (active)
O=C(NCCCCCCNC(=O)n1cc(F)c(=O)[nH]c1=O)NC1C(O)OC(CO)C(O)C1O (stereo not given),63%,89% (active),93.9% (active),80% (active),96% (active),97.6% (active),83% (active),93% (active),93.1% (active),34%,84% (active),51%,22%,90% (active),80% (active),48%,90% (active),88.2% (active)
